Screens: PubChem BioAssay, National Center for Advancing Translational Sciences (NCATS)
Compounds with a hit are over-represented: about 7.5% of the library has one in this group of screens.
Gal4-VP16 FLuc: inhibits Gal4-VP16 luciferase reporter, ROR gamma counter-screen; Drosophila S2 Gal4-VP16 UAS-luciferase, luminescence, 20 h; 3.5% of 310,000 active; Potency, µM (titrated, usually from 53.6 µM), most hits filed as inhibitors; AID 2546;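 also: Gal4-VP16 expression switched on by copper sulfate through the metallothionein promoter; nearly all actives have a fitted effect of over 50% in size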
ELG1 DNA repair: inhibitors of ELG1-dependent DNA repair in HEK293T cells | Potency, µM (highest dose often 46.1 µM), usual class: inhibitors | 2.3% of 330,000 active | HEK293T ELG1-luciferase reporter, luminescence, 16 h; DNA damage induced by 5-fluorouridine; also: nearly all actives have a fitted effect of over 55% in size
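Overnight (16 hr) co-exposure of 2,000 cells/well to 5-fluorouridine and compound at 37 °C preceded detection. Luciferase was quantified via ONE-Glo luminescence; loss of signal denotes inhibition.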
B2AR arrestin: recruits beta-arrestin to the human beta2-adrenergic receptor. P07550. beta-arrestin recruitment to beta2AR, cell-based reporter. Potency, µM (titrated, usually from 46.1 µM), actives largely listed as activators. 0.02% of 330,000 active; also: nearly all actives have a fitted effect of over 65% in size
Target sequence (P07550 whole entry, looked up): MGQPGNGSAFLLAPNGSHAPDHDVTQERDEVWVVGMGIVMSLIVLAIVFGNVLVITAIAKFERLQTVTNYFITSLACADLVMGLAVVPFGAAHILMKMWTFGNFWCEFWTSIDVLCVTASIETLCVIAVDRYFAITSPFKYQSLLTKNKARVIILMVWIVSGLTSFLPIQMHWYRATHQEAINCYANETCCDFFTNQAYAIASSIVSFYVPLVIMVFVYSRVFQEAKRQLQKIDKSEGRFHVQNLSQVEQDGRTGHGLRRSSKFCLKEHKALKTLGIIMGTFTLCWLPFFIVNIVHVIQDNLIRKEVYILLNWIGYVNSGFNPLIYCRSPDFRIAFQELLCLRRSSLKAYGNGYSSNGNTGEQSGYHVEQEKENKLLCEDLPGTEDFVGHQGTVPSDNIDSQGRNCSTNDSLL
TSHR antagonist: human thyrotropin receptor antagonism; P16473; TSHR-expressing cells, TSH-stimulated cAMP HTRF, 2 h; stronger effect = lower value; 0.2% of 330,000 active; activity change, negative = inhibition, % at 11.5 µM;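 active = activity change below a set negative limit, meaning inhibition stronger than a set level, cut at about -70% in these data; inconclusive = activity change between two set negative limits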
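Competitive HTRF cAMP read-out (cryptate anti-cAMP antibody, cAMP-d2; 30 min, room temperature) in freshly harvested TSHR cells. Compounds added before TSH at EC80 (4nM final), followed by 2 hours' incubation at 37 deg C.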
RORg inh: inhibitors of mouse ROR gamma transcriptional activity; P51450; Drosophila S2 Gal4-RORgamma UAS-luciferase reporter, 20 h; Potency, µM (highest dose often 53.6 µM), usual class: inhibitors; 5.4% of 310,000 active; also: nearly all actives have a fitted effect of over 60% in size
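Read-out: Photinus luciferase luminescence; inhibitors lower reporter signal. Insect Schneider cells with Gal4-ROR gamma fusion under metallothionein promoter, UAS reporter; 700 uM final copper sulfate induction, 20 hr, ambient temperature.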
Hits are given with their value; - = inactive; ? = inconclusive; . = no result shown; [ ] = another dose, or the depositor's remark. Unless noted, calls follow the shape of the dose curve; as a rule, active = well fitted curve in the direction sought with a large enough effect; inconclusive = small, poorly fitted or top-dose-only effect, or another doubt; inactive = no such curve, though single readings can be large; an effect the other way counts as inactive or inconclusive.

SMILES	Gal4-VP16 FLuc	ELG1 DNA repair	B2AR arrestin	TSHR antagonist	RORg inh
CCC(C(=O)Nc1nccs1)c1ccccc1 (centres undefined)	-	-	-	-	-[10 µM]
Cc1cc(C)c(S(=O)(=O)/N=C2\C=C(Nc3ccc(C(=O)O)cc3)C(=O)c3ccccc32)c(C)c1	10µM	3.3µM	-	-	?
Cc1cc([N+](=O)[O-])ccc1-c1ccc(C2Nc3ccccc3C(=O)N2O)o1 (centres undefined)	0.71µM	?	-	-	?
COc1ccc(C(=O)NC(=S)N2CCOCC2)cc1OC	?	-	-	-	11.2µM
O/N=C\c1ccc(-c2ccccc2)o1	-	?	-	-	-
Cc1nnc(SCc2nc(N)nc(Nc3ccccc3)n2)s1	-	?	-	-	?
CCCC[C@@H]1CNC(=S)N1CCc1cccc(F)c1	3.98µM	-	-	-	1.41µM
COc1ccc(-c2noc(CCC(=O)N3CCN(c4cccc(C(F)(F)F)c4)CC3)n2)cc1	?	?	-	-	?
COc1ccc(Cc2nnc(SCC(=O)c3c(N)n(C4CC4)c(=O)[nH]c3=O)o2)cc1	.	-	-	-	.
N#CCCn1c(=O)c(-c2ccc(Cl)cc2)nc2cnc(OCc3ccccc3)nc21	-	.	.	.	-
Cc1cccc(N2CCN(S(=O)(=O)c3c(C(=O)N4CCCCC4)c(C)n(C)c3C)CC2)c1C	-	-	-	-	-
CCC(C(=O)Nc1nccs1)(C(F)(F)F)C(F)(F)F	7.9µM	-	-	-	7.1µM
COc1ccc(CCn2c(C3CCCCC3)nc3c(c(=O)c4ccccc4n3C)c2=O)cc1	-	16µM	-	-	-
O=C(Nc1cccc(NC(=O)c2ccc(-c3ccc(Br)cc3)o2)c1)c1ccco1	-	9.2µM	-	-	?
O=C(NNC(=O)c1cccc([N+](=O)[O-])c1)c1ccncc1	-	-	-	-	-
CCOc1cc(NC(=S)NCC2CCCO2)c(OCC)cc1NC(=O)c1ccc(C)cc1 (centres undefined)	3.98µM	-	-	-	3.16µM
CCCCC(=O)Nc1nc(C)c(-c2csc(Nc3ccccc3OC)n2)s1	-	16µM	-	-	-
CC(=O)N[C@@H](Cc1c[nH]c2ccccc12)C(=O)NCc1ccccc1	-	-	-	-	-
